# Screening results: PubChem, The Scripps Research Institute Molecular Screening Center
# FXN GAA850 act – activators of GAA850 frataxin (FXN) promoter. HEK293 lucGAA850 FXN promoter luciferase reporter, 24 h; percent of 10 µM SAHA response. activation, % at 6 µM. 360,000 compounds, 0.56% hits;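 active = activation above the average of all compounds screened plus 3 SD, cutoff fixed separately per campaign, cut at about 7.5% in these data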;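 note: 0% = DMSO wells and 100% = 10 µM SAHA wells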
# hcDAF-12 act – activators of H. contortus DAF-12 nuclear receptor; HEK293 hcDAF-12 lit1-tk-luc reporter, luminescence; 0% DMSO, 100% Δ7-dafachronic acid; activation, % at 6.8 µM; 370,000 compounds, 1.4% hits;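 active = activation above the mean of all tested compounds plus 3 SD, cut at about 5.5% in these data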;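 note: 100% = response to 3 µM Δ7-dafachronic acid high control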
# ssDAF12 agonist – S. stercoralis DAF-12 activation, primary screen | activation, % at 6.8 µM | 370,000 compounds, 1% hits | HEK293 ssDAF-12/GRIP1 lit1-tk-luc reporter, luminescence; % of 3 µM dafachronic acid response | AID 652126;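 active = activation above the mean over all tested compounds plus 3 SD, cut at about 0.9% in these data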;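 note: 0% = DMSO-only wells and 100% = 3 µM delta7-dafachronic acid wells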
# hgDAF-12 ag – hgDAF-12 agonism, primary luciferase screen | HEK293 GAL4-hgDAF12 UAS-luciferase reporter, agonist luminescence; normalized to butyrate control | activation, % at 6.8 µM | 370,000 compounds, 1.8% hits;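 active = activation above a cutoff set at the mean of all screened compounds plus 3 SD, cut at about 10% in these data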;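 note: 0% = DMSO wells and 100% = sodium butyrate wells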
# DAX1 inh-1 – DAX1 (NR0B1) inhibition, primary screen; inhibition, % at 6.8 µM; HEK293T StAR-luciferase reporter, SF-1/DAX-1 repression relief; 370,000 compounds, 1.1% hits; AID 652010;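 active = inhibition above the mean over all tested compounds plus 3 SD, cut at about 3.6% in these data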;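 note: 0% = DAX-1 cells with DMSO and 100% = cells lacking DAX-1 with DMSO; higher inhibition means more luminescence from relief of DAX-1 repression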
# DAX1 inh-2 – inhibits human nuclear receptor DAX1; P51843; HEK293 Gal4-DAX1 luciferase reporter, luminescence; inhibition, % at 6.75 µM; 340,000 compounds, 0.99% hits;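 active = inhibition above the mean over all tested compounds plus 3 SD, cut at about 4.2% in these data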;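 note: 0% = DAX1-transfected cells with DMSO and 100% = empty-vector control cells with DMSO; inhibition shows as a rise in luminescence from relieved DAX1 repression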
# Target sequence (P51843 207-470 limits assumed): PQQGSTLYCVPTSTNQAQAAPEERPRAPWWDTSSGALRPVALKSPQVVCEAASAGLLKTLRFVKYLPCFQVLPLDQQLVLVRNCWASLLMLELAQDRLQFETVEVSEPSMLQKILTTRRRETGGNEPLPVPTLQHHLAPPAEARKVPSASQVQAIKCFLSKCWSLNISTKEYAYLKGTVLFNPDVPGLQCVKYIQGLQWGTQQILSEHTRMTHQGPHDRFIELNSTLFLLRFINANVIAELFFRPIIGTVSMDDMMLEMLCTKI
# LXR ag – activates human LXR-beta, counter-screen for hcDAF-12 agonists; 3,400 tested, under 10 active; activation, % at 6.8 µM; shares compounds with hcDAF-12 act; HEK293 Gal4-LXR tk-luc reporter, luminescence, 24 h; normalized: DMSO 0%, positive control 100%;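 active = mean percent activation of the reporter above a cutoff set as the average over tested compounds plus their standard deviation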
# hcDAF12 conf – confirmation of H. contortus DAF-12 agonists; shares compounds with hcDAF-12 act; HEK293 hcDAF-12 lit1-tk-luc reporter, luminescence; % of Δ7-dafachronic acid response; activation, % at 6.8 µM; 3,400 compounds, 61% hits;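 active = mean activation across triplicate tests above the threshold derived from the earlier primary screen, cut at about 5.5% in these data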;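 note: 0% = DMSO only wells and 100% = 3 µM Δ7-dafachronic acid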
# hgDAF12 conf – confirmation of H. glycines DAF-12 agonists; activation, % at 6.8 µM; shares compounds with hgDAF-12 ag; 3,300 compounds, 80% hits; HEK293 GAL4-hgDAF12 luciferase reporter, agonist mode; percent of butyrate response;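 active = mean activation over triplicate wells above the hit cutoff derived from the earlier primary screen, cut at about 11% in these data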;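 note: 0% = DMSO low control and 100% = 2 mM sodium butyrate high control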
# LXR ag 2 – LXR-beta agonism as DAF-12 counter-screen; shares compounds with hgDAF-12 ag; activation, % at 6.8 µM; 3,300 tested, under 10 active; HEK293 Gal4-LXR luciferase reporter, 24 h;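 active = mean activation of the triplicate above a set limit carried over from the primary screen, none filed active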
# * marks the source's active call; other numbers are inactive results; x = not tested or not shown. This is a sample that favours compounds with a hit; in the whole collection about 4.5% have one here.
SMILES,FXN GAA850 act,hcDAF-12 act,ssDAF12 agonist,hgDAF-12 ag,DAX1 inh-1,DAX1 inh-2,LXR ag,hcDAF12 conf,hgDAF12 conf,LXR ag 2
CC(=O)NC(c1ccccc1)c1nc2ccccc2[nH]1 (configuration not stated),1,-1,-1,0,0,-1,x,x,x,x
O=C(Nc1ccc2ccccc2n1)c1ccccc1Br,2,16*,3.8*,19*,2,1,1,9.5*,18*,1
CN(C)c1ccc(N=Nc2cccc3ccoc23)cc1,7,16*,1.6*,19*,3,6.5*,1,9.0*,20*,1
Cc1ncc([N+](=O)[O-])n1S(=O)(=O)c1cc(Cl)ccc1Cl,-1,-1,-1,1,0,-1,x,x,x,x
CCCCCCCCN1C(=O)[C@@H](CC(=O)NCc2ccc(OC)c(OC)c2)C[C@@]2(C(=O)OC)C1=C[C@H](C(C)C)O[C@@H]2C1CC1,x,-2,-2,2,0,x,x,x,x,x
CCc1ccc(NC(=O)c2cc(C(C)C)on2)cc1,5,7.1*,0,15*,3,0,1,6.0*,19*,1
COP(N)(=O)C(CC(C)C)NC(=O)OCc1ccccc1 (configuration not stated),x,-1,0,1,0,x,x,x,x,x
NNC(=O)c1cccc(COc2ccccc2Br)c1,3,7.2*,1.2*,16*,3,-3,1,6.5*,15*,1
C/C(=N\Nc1ccc(C(=O)O)cc1)c1ccc(Cl)s1,4,8.2*,1.1*,16*,3,-1,1,11*,20*,1
Cc1csc(NC(=O)/C=C/c2ccco2)n1,1,6.6*,-1,14*,2,0,1,3,13*,1
[O-][n+]1c(/C=C/c2ccccc2)ccc2ccccc21,5,13*,1.5*,14*,2,7.2*,1,8.6*,21*,1
COc1cc(/C=N/N(C)c2ccccc2)ccc1O,2,7.5*,0,17*,3,3,2,8.2*,18*,1
COC(=O)C1=C(C)N(Cc2cccc(C(F)(F)F)c2)C(=NCc2ccc(C(F)(F)F)cc2)NC1c1ccccc1 (configuration not stated),x,1,-1,0,2,x,x,x,x,x
CC(C)CN1C(=O)[C@]2(CC(=O)N(C)C2c2ccccc2)c2cc(-n3cc(C4=CCCCC4)nn3)ccc21 (some centres not stated),x,-3,-1,-2,-1,x,x,x,x,x
COc1ccc(C(=O)N2CCN(S(=O)(=O)c3ccc4c(c3)OCCO4)CC2)cc1OC,0,-1,-2,-3,-1,0,x,x,x,x
c1ccc2c(c1)CCN(c1nc3cc4c(cc3s1)OCO4)C2,4,8.8*,2.2*,14*,4.2*,3,2,8.1*,19*,1
O=C(Nc1ccc2c(c1)CCC2)c1cc2ccccc2o1,1,7.9*,1.6*,17*,3,2,1,5,22*,1
O=C(CNC(=O)c1ccccc1F)NNC(=O)c1ccccc1O,2,-1,-1,1,0,-1,x,x,x,x
Cc1ccc(COc2ccc(C)nc2[N+](=O)[O-])cc1,6,9.6*,0,14*,2,x,1,7.3*,14*,1
CN1CC=C(c2ccccc2)N(c2ccc(Cl)cc2)C1=O,x,-1,-1,2,0,x,x,x,x,x
Cc1ccc2nc3sc(C(=O)NCc4ccco4)c(N)c3cc2c1,1,8.1*,1,13*,4.3*,-1,1,3,20*,1
COC(=O)[C@]12C[C@H](CC(=O)NCc3ccc(C)o3)C(=O)N(Cc3cccc4ccccc34)C1=C[C@H](COCc1ccccc1)O[C@@H]2C,x,-3,-1,1,0,x,x,x,x,x
O=c1c2ccccc2cnn1-c1ccc2ccccc2c1,0,13*,1.4*,18*,3,1,2,6.6*,17*,1
CCOC(=O)CC[C@@H]1CC[C@]2(CCCN(C(=O)c3cccnc3)C2)O1,x,-3,-1,-1,1,x,x,x,x,x
O=C(/C=C/c1ccco1)Nc1ccc2c(c1)OCCO2,5,7.5*,0,16*,4.4*,0,1,8.9*,18*,1
SMILES,FXN GAA850 act,hcDAF-12 act,ssDAF12 agonist,hgDAF-12 ag,DAX1 inh-1,DAX1 inh-2,LXR ag,hcDAF12 conf,hgDAF12 conf,LXR ag 2
Cc1ccc(Nc2nc(N)c3ccccc3n2)cc1C,1,6.6*,0.9*,16*,3,-2,2,8.0*,21*,1
CCC(C(=O)Nc1ccccc1N1CCCC1)c1cccc(Cl)c1 (configuration not stated),x,-1,-2,-1,-1,x,x,x,x,x
Brc1ccc(-n2cnc(-c3ccccc3)c2)cc1,5,7.2*,0,20*,3,5.4*,1,3,20*,1
O=C(/C=C/c1ccco1)NC(=S)Nc1cc(-c2nc3ccccc3s2)ccc1Cl,7,12*,2.8*,15*,3,2,0,5,6,0
CN(CCOC(=O)c1cc2ccccc2o1)C1CN(Cc2cn(Cc3ccccc3C(F)(F)F)nn2)S(=O)(=O)C1 (configuration not stated),x,1,-1,1,-1,x,x,x,x,x
Nc1ccccc1C(=O)Nc1nccs1,3,2,-1,1,1,1,x,x,x,x
CCOc1ccc(-c2cc(C(=O)NN)[nH]n2)cc1,4,6.8*,0,16*,4,1,0,1,4,0
COc1cc([N+](=O)[O-])c2nccnc2c1,1,0,-1,-1,0,0,x,x,x,x
CCc1sc(C(=O)Nc2nccs2)cc1C,4,6.7*,0.9*,19*,2,2,1,6.7*,21*,1
CC(=C\C=O)/C(C)=C/CC[C@@H]1O[C@@H]2C[C@@H]3O[C@](C)(C[C@H]4C[C@H](O)[C@@H]5O[C@@H]6C[C@H](O)[C@@H](C)O[C@@]6(C)CC[C@H]5O4)[C@@H](O)CC[C@@]3(C)O[C@H]2[C@@H](O)[C@@H]1C,x,-2,-1,-3,x,x,x,x,x,x
COC(=O)c1cc(-c2cccc3c2sc2ccccc23)c(=O)n2c1CCC2,x,1,0,-3,-2,x,x,x,x,x
CC(OC(=O)COc1ccc(C#N)cc1)C(=O)c1ccccc1 (configuration not stated),1,-1,-1,1,1,1,x,x,x,x
C=CCN1C(=O)[C@H](CC(=O)NCC2CCCCC2)[C@@]2(C(=O)OCC)CCCC=C12,x,-2,-1,-4,-1,x,x,x,x,x
O=C(Cn1nnc(-c2ccncc2)n1)Nc1ccc(Oc2ccccc2)cc1,x,-4,-1,-2,-1,x,x,x,x,x
